# Bioassay records deposited in PubChem BioAssay by National Center for Advancing Translational Sciences (NCATS).
# Pf growth 96h = P. falciparum growth inhibition at 96 hour, primary screen for plastid delayed-death inhibitors; 6.9% of 320,000 active; Potency, µM (titrated, usually from 28.7 µM), for the others: at the top dose activity change, negative = inhibition, actives largely listed as inhibitors; P. falciparum luciferase reporter growth, 96 h; also: potency is read from the fitted curve at half-maximal effect; % is scaled to controls: 0 for no effect and ±100 for the full control effect
#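 Two-generation exposure (96 h) targets delayed-death phenotype. Reporter parasites carrying integrated firefly luciferase, in red cells at 2% hematocrit and 0.05% parasitemia final, kept at 37 C, 5% CO2; luminescence loss indicates inhibition.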
# Pf growth 48h = P. falciparum growth inhibition at 48 hours (one generation); P. falciparum luciferase growth in erythrocytes, 48 h; Potency, µM (doses to about 28.7 µM), without a hit: at the highest dose activity change, negative = inhibition, usual class: inhibitors; 5.9% of 310,000 active; AID 504832; also: potency is read from the fitted curve at half-maximal effect; % is scaled to controls: 0 for no effect and ±100 for the full control effect
#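 A one-generation exposure of luciferase-tagged malaria parasites in RPMI 1640/Albumax erythrocyte culture, 37 C and 5% CO2. Inhibition is inferred from decreased luminescence after adding detection reagent.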
# Shiga toxin inh = inhibitors of Shiga toxin in Vero cells. Vero cells, Shiga toxin protein synthesis inhibition reporter. inhibition, % at 38.7 µM. 9.2% of 290,000 active. AID 2315; in the data active = inhibition mostly above about 28%, no sharp cut-off; inactive = mostly below about 43%; also: 0% is about no effect
# Cycloheximide cs = counter-screen for Shiga toxin inhibitors: cycloheximide protein synthesis inhibition; cell reporter, cycloheximide protein synthesis inhibition counterscreen; max response, %; 12% of 300,000 active; AID 2314; in the data active = max response mostly above about 13%, no sharp cut-off; inactive = mostly below about 14%; also: read at 38.3 µM for the half of the compounds with a filed dose; 0% is about no effect
# Numbers without * were called inactive; ? = inconclusive; . = not tested or not shown; [ ] = remark or other dose. Shown are actives, neighbours in structure and some others; about 21% of the full set was active somewhere. Unless noted, calls follow the shape of the dose curve; as a rule, active = well fitted inhibition curve with a large enough effect; inconclusive = small, poorly fitted or top-dose-only effect, or another doubt; inactive = no such curve, though single readings can be large or run the other way.
SMILES,Pf growth 96h,Pf growth 48h,Shiga toxin inh,Cycloheximide cs
CCCCCCCCCCSc1n[nH]c(N)n1,0.0%,22.5%,46.0,6.1
Cc1cc(Oc2ccccc2)nc(NCc2ccccc2)n1,-0.1%,0.2%,13.1,0.8
COc1cccc2sc(Nc3nc(-c4ccccn4)cs3)nc12,?,0.465µM*,104.9*,74.7*
O=C(Nc1nc2ccsc2c(=O)s1)c1ccc(F)cc1,289.6%,279.2%,80.8*,45.3*
c1ccc(Nc2nc(-c3ccccn3)cs2)cc1,-47.6%,6.2%,108.2*,40.8*
Cn1cccc1CC(=O)N/N=C/c1cccc2ccccc12,-13.0%,?,33.1*,22.1*
COc1ccc(CN2CCCCC2c2cccnc2)cc1C (configuration not stated),26.6%,13.1µM*,-1.9,1.1
Cc1ccc(CCNC(=O)C2CCN(C(=O)N(C)C)CC2)cc1,1.31µM*,.,-11.9,-3.4
CCOC(=O)c1ccc(N2CCN(C(=O)c3ccccc3)CC2)c(NC(=O)c2ccco2)c1,-18.2%,?,-3.4,-3.2
COc1cc(-c2nc3ccccn3c2NCC2CCCO2)ccc1O (configuration not stated),43.1%,6.2%,14.4,-3.4
Oc1ccc(-c2csc(Nc3ccccn3)n2)cc1O,-28.3%,61.0%,100.5*,42.9*
Oc1ccccc1C1NCc2ccccc2-n2cccc21 (configuration not stated),26.0%,13.1µM*,-21.0,-8.1
CNC(=S)N(Cc1ccc(Cl)cc1)Cc1cccs1,-32.3%,6.2%,17.4,-2.5
COC(=O)C(NS(=O)(=O)CCl)C(C)C (configuration not stated),.,.,-0.3,-5.6
Cc1cc(C)n(-c2nc3ccccc3nc2N2CCN(S(=O)(=O)c3cccc(C#N)c3)CC2)n1,20.9%,4.15µM*,-5.4,-4.0
COC(=O)c1nn(-c2ccc(-c3ccccc3)cc2)cc1O,19.5%,-27.7%,22.3,29.4*
CCOC(=O)c1c(NC(=O)CN2CCCCC2)sc(C)c1C,-7.1%,-18.8%,-11.1,-2.1
Cc1ccc(NC(=O)CSc2ncn[nH]2)cc1,21.9%,-1.0%,35.6,13.5*
CC(C)Oc1ccc(/C(O)=C2/C(=O)C(=O)N(CCN(C)C)C2c2cccs2)cc1 (configuration not stated),?,25.6%,74.1*,18.3*
O=C(N/N=C/c1cn(-c2ccccc2)nc1-c1cccs1)c1ccccc1F,47.6%,-18.3%,82.8*,20.0*
Cc1ccc(OCC(=O)Nc2cccc(O)c2)cc1C,-0.5%,99.5%,78.6*,40.3*
Cc1cc(/C=C2\C(=N)N3N=C(CC(=O)N4CCOCC4)SC3=NC2=O)c(C)n1Cc1ccccc1,0.0%,0.0%,20.7,1.4
COc1ccc2nc(NC3=NCCC3)sc2c1,.,139.8%,153.3*,53.2*
CCn1c(SCC(=O)c2cccs2)nnc1-c1cccs1,112.8%,27.7%,30.7,26.9*
CC1(C)CC(NC(=O)c2c(N)no[n+]2[O-])CC(C)(C)N1,24.3%,?,-13.8,-1.6
SMILES,Pf growth 96h,Pf growth 48h,Shiga toxin inh,Cycloheximide cs
CCOC(=O)N1CCC(NC(=O)c2ccc3c(c2)N=C(CC)c2ccccc2S3)CC1,?,?,7.2,6.5
Cc1cccc(OCc2nnc(SCC(=O)c3cccs3)n2C)c1C,8.28µM*,-23.3%,39.3,20.7*
Oc1ccc(N=Nc2c(O)ccc3ccccc23)cc1,?,?,-36.1,32.0*
Nn1c(CN2CCCCC2)nc2ccccc2c1=O,2.33µM*,32.4%,-1.8,-0.6
CCn1ncc(Br)c1C(=O)Nc1ccc(OC(F)(F)F)cc1,5.1%,29.0%,14.0,9.6
Cc1nnc(NC(=O)c2ccccc2F)s1,-10.0%,59.4%,35.8*,17.5*
O=C(CSc1ccc2c(c1)OCCO2)Nc1ccc(N2CCOCC2)cc1,2.7%,-8.6%,5.5,2.0
Cc1nc(NC(=S)NC(=O)c2cncc(Br)c2)ccc1Br,35.1%,37.8%,10.1,1.2
N#Cc1ccc(CSc2nnc(-c3cccs3)n2-c2ccccc2)cc1,16.5µM*,?,-18.1,-1.1
Oc1ccc(/C=N/N2CCCCC2)cc1O,-17.0%,33.5%,5.7,11.1
CC(=O)c1cccc(OCc2cc(C(=O)N3CCSCC3)no2)c1,?,63.2%,149.5*,48.2*
CCC(=O)Nc1ccc(C(=O)Nc2ccc3c(c2)OCO3)cc1,?,20.7%,6.1,15.3
O=[N+]([O-])c1cc(C(F)(F)F)cc([N+](=O)[O-])c1NCCN1CCNCC1,3.2%,?,-5.3,-2.1
C=CCn1c(N)c(C(=O)Nc2ccccc2OC)sc1=S,.,22.4%,-10.1,-2.6
O=C(C1CCCC1)N1CCN(S(=O)(=O)c2cccc(Cl)c2Cl)CC1,20.9%,9.4%,-3.9,-3.6
N/C(=N\OC(=O)Cc1ccc(Cl)cc1)c1cccnc1,67.7%,39.7%,-23.1,15.2*
COc1ccccc1C(=O)C1CCCN(Cc2cccc(OCCO)c2)C1 (configuration not stated),-8.8%,0.9%,-1.9,-4.0
CC1CC(CN)CC(CO)C1 (configuration not stated),48.0%,1.8%,-11.6,7.2
CN(C)S(=O)(=O)c1cccc(-c2nnc(SCC(=O)NCCCCCC(=O)O)n2-c2ccc(F)cc2)c1,38.4%[5.75 µM],19.4%,31.9*,13.9
CSc1ncc(C(C)=O)c(C)n1,36.6%,-6.4%,7.4,-1.1
NC(=O)c1cc(S(=O)(=O)NCCc2ccc(S(N)(=O)=O)cc2)cs1,-2.9%,9.2%,-1.3,-2.4
COc1cc(/C=N/Nc2nc(=O)[nH]nc2C)cc(OC)c1O,?,?,94.5*,26.6*
COc1ccc2nc(Nc3sc4c(c3C(N)=O)CCCC4)sc2c1,?,-19.3%,58.7*,41.7*
CCCCCCOc1ccc(CN2CCN(C)CC2)cc1,-4.2%,75.4%,134.3*,41.2*
COc1ccc(Cc2nnc(-c3cccc(C)c3)o2)cc1OC,-3.0%,28.8%,43.5*,20.7*
COc1ccc(NS(=O)(=O)c2cccc(C(=O)N/N=C/c3ccc4c(c3)OCCO4)c2)cc1,-2.5%,13.4%,-5.9,7.9
